Assay results reported in PMC7862700, “An all-to-all approach to the identification of sequence-specific readers for epigenetic DNA modifications on cytosine”.

Legend:
Test in all cases: DAPPL (digital affinity profiling via proximity ligation, sequencing); 10 mM Tris-HCl pH 7.5, 50 mM NaCl, 1 mM DTT, 4% glycerol, room temperature, 30 min; GST-TFs on glutathione beads, 16-mer random dsDNA library, 0.1% formaldehyde crosslink after washing; high values mean tight binding
Conditions in all cases: protein: recombinant; tags: N-terminal GST; dsDNA, one strand shown
FLI1 = target: T1, FLI1 (Homo sapiens, UniProt Q01543 1-452)
T1 sequence: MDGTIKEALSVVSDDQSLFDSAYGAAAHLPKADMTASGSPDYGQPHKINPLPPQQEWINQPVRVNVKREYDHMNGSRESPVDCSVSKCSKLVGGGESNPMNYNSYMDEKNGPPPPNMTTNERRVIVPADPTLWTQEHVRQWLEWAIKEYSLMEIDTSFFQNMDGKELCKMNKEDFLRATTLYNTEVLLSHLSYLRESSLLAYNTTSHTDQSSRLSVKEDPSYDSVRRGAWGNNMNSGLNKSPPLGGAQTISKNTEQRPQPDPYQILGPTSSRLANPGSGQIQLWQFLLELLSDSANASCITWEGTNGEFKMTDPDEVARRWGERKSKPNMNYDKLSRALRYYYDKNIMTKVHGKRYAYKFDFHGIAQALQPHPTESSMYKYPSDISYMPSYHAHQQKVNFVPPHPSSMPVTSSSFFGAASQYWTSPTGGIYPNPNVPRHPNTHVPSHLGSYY
Procedure, shortened: (§1)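 Binding signal is each hexamer's read frequency for a factor divided by its frequency in the tag-only sample. The factors were GST-fused human transcription factors from yeast, captured on glutathione beads, DNA-barcoded and pooled with that sample. Pools were incubated with 200 nmole of a random double-stranded 16-mer DNA library in Tris/NaCl/DTT/glycerol buffer at room temperature for 30 min, then washed, crosslinked with 0.1% formaldehyde, proximity-ligated with BsaI/T4 ligase (1 h, 37 °C), PCR-amplified and sequenced on an Illumina NextSeq500.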

ELK1 = target: T2, ELK1 (Homo sapiens, UniProt P19419 1-428)
T2 sequence: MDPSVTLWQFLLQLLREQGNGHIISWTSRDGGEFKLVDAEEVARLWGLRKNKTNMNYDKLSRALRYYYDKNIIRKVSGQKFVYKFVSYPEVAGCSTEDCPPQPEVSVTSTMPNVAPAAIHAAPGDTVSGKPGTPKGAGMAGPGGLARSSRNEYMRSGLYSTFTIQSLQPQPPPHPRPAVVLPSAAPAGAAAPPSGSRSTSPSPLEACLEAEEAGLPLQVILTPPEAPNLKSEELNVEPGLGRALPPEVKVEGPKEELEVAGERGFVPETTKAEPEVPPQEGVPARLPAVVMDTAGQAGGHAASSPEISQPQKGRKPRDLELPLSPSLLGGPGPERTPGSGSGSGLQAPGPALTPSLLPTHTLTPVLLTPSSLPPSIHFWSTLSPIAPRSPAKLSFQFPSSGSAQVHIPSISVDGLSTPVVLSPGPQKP
Procedure, shortened: as §1

GABPA = target: T3, GABPA (Homo sapiens, UniProt Q06546 1-454)
T3 sequence: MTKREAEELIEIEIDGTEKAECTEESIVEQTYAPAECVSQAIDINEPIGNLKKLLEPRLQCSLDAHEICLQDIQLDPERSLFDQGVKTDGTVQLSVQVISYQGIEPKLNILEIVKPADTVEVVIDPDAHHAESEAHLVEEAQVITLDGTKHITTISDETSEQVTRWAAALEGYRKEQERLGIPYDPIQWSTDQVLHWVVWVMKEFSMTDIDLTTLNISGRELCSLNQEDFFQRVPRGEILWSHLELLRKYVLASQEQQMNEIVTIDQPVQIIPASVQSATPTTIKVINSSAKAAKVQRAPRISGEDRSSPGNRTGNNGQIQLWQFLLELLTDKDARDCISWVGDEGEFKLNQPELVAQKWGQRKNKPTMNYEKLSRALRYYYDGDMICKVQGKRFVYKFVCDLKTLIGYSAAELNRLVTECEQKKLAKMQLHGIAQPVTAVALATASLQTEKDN
Procedure, shortened: as §1

ERG = target: T4, ERG (Homo sapiens, UniProt P11308 1-479)
T4 sequence: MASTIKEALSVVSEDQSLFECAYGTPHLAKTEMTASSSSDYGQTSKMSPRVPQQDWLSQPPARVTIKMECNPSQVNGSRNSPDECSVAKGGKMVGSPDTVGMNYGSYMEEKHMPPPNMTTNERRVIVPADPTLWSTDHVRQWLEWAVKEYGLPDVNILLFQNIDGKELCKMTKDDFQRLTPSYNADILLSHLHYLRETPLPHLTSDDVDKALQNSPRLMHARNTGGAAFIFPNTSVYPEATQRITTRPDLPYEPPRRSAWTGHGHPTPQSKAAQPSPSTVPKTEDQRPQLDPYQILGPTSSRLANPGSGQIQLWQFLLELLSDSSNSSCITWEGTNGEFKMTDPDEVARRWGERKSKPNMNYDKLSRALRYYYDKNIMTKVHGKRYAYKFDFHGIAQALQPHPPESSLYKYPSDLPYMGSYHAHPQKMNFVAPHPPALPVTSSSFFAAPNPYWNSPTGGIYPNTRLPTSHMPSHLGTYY
Procedure, shortened: as §1

ELF1 = ELF1 (Homo sapiens, UniProt P32519 1-619)
Procedure, shortened: as §1

EHF = target: T5, EHF (Homo sapiens, UniProt Q9NZC4 1-300)
T5 sequence: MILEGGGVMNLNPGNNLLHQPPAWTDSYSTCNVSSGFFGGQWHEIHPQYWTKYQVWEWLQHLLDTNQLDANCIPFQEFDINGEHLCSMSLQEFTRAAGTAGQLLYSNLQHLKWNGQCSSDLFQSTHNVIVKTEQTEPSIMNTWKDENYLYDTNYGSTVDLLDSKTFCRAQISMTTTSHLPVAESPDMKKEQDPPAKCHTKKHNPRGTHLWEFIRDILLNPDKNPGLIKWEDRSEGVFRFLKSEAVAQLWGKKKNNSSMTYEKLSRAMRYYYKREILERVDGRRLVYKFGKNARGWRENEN
Procedure, shortened: as §1

SPI1 = SPI1 (Homo sapiens, UniProt P17947 1-270)
Procedure, shortened: as §1

SPIB = SPIB (Homo sapiens, UniProt Q01892 1-262)
Procedure, shortened: as §1

ELK3 = target: T6, ELK3 (Homo sapiens, UniProt P41970 1-407)
T6 sequence: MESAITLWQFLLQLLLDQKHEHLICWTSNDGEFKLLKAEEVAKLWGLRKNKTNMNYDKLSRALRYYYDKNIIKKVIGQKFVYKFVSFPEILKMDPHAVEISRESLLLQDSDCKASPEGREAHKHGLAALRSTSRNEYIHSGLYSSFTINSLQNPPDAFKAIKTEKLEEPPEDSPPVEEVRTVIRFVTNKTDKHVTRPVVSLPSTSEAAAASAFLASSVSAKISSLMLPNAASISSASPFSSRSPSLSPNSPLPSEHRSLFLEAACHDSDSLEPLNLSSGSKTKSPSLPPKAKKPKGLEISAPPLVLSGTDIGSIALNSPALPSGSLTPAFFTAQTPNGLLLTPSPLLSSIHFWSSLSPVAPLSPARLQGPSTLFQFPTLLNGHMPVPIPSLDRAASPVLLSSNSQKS
Procedure, shortened: as §1

Chain of ELF1 (P32519 whole entry): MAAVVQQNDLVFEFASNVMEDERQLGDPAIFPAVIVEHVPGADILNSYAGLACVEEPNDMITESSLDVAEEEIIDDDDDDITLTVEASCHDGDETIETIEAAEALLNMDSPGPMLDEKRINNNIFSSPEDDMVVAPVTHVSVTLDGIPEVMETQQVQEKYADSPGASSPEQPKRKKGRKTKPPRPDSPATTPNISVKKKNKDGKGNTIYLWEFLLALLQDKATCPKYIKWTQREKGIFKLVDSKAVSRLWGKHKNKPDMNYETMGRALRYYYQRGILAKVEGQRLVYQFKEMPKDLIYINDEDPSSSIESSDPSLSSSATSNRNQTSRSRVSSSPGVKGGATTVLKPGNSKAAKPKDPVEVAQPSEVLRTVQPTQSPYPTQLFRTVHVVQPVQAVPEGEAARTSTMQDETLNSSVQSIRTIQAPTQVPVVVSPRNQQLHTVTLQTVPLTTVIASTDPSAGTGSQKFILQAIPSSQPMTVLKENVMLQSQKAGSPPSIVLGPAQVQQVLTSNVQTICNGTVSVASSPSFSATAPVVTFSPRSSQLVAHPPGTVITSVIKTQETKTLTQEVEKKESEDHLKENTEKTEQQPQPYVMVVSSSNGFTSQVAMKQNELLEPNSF
Chain of SPIB (Q01892 whole entry): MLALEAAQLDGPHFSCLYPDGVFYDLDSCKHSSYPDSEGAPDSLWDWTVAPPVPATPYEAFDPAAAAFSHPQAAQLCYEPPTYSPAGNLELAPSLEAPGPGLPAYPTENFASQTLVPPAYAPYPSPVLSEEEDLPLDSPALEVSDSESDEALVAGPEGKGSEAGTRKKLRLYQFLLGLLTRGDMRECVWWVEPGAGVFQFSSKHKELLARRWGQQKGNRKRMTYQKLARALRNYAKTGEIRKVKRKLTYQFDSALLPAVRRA

Row | Sequence | binding signal (FLI1) | binding signal (ELK1) | binding signal (GABPA) | binding signal (ERG) | binding signal (ELF1) | binding signal (EHF) | binding signal (SPI1) | binding signal (SPIB) | binding signal (ELK3)
1 | ACTTTA | 1.12 fold enrichment (6-mer frequency, TF over GST control) | 1.26 fold enrichment (6-mer frequency, TF over GST control) | 1.29 fold enrichment (6-mer frequency, TF over GST control) | 1.17 fold enrichment (6-mer frequency, TF over GST control) | 1.21 fold enrichment (6-mer frequency, TF over GST control) | 1.2 fold enrichment (6-mer frequency, TF over GST control) | 1.33 fold enrichment (6-mer frequency, TF over GST control) | 1.19 fold enrichment (6-mer frequency, TF over GST control) | 1.22 fold enrichment (6-mer frequency, TF over GST control)
2 | CCCGTT | 1.17 fold enrichment (6-mer frequency, TF over GST control) | 1.08 fold enrichment (6-mer frequency, TF over GST control) | 1.21 fold enrichment (6-mer frequency, TF over GST control) | 1.26 fold enrichment (6-mer frequency, TF over GST control) | 1.12 fold enrichment (6-mer frequency, TF over GST control) | 1.15 fold enrichment (6-mer frequency, TF over GST control) | 1.28 fold enrichment (6-mer frequency, TF over GST control) | 1.19 fold enrichment (6-mer frequency, TF over GST control) | 1.18 fold enrichment (6-mer frequency, TF over GST control)
3 | AATAGT | 1.21 fold enrichment (6-mer frequency, TF over GST control) | 1.2 fold enrichment (6-mer frequency, TF over GST control) | 1.2 fold enrichment (6-mer frequency, TF over GST control) | 1.31 fold enrichment (6-mer frequency, TF over GST control) | 1.19 fold enrichment (6-mer frequency, TF over GST control) | 1.23 fold enrichment (6-mer frequency, TF over GST control) | 1.17 fold enrichment (6-mer frequency, TF over GST control) | 1.22 fold enrichment (6-mer frequency, TF over GST control) | 1.11 fold enrichment (6-mer frequency, TF over GST control)
4 | TCTCTC | 1.37 fold enrichment (6-mer frequency, TF over GST control) | 1.27 fold enrichment (6-mer frequency, TF over GST control) | 1.36 fold enrichment (6-mer frequency, TF over GST control) | 1.22 fold enrichment (6-mer frequency, TF over GST control) | 1.35 fold enrichment (6-mer frequency, TF over GST control) | 1.36 fold enrichment (6-mer frequency, TF over GST control) | 1.39 fold enrichment (6-mer frequency, TF over GST control) | 1.31 fold enrichment (6-mer frequency, TF over GST control) | 1.36 fold enrichment (6-mer frequency, TF over GST control)
5 | CTGGAA | 1.22 fold enrichment (6-mer frequency, TF over GST control) | 1.25 fold enrichment (6-mer frequency, TF over GST control) | 1.33 fold enrichment (6-mer frequency, TF over GST control) | 1.27 fold enrichment (6-mer frequency, TF over GST control) | 1.19 fold enrichment (6-mer frequency, TF over GST control) | 1.2 fold enrichment (6-mer frequency, TF over GST control) | 1.26 fold enrichment (6-mer frequency, TF over GST control) | 1.31 fold enrichment (6-mer frequency, TF over GST control) | 1.31 fold enrichment (6-mer frequency, TF over GST control)
6 | AATGCA | 1.25 fold enrichment (6-mer frequency, TF over GST control) | 1.28 fold enrichment (6-mer frequency, TF over GST control) | 1.28 fold enrichment (6-mer frequency, TF over GST control) | 1.29 fold enrichment (6-mer frequency, TF over GST control) | 1.27 fold enrichment (6-mer frequency, TF over GST control) | 1.25 fold enrichment (6-mer frequency, TF over GST control) | 1.21 fold enrichment (6-mer frequency, TF over GST control) | 1.34 fold enrichment (6-mer frequency, TF over GST control) | 1.3 fold enrichment (6-mer frequency, TF over GST control)
7 | CATTCT | 1.37 fold enrichment (6-mer frequency, TF over GST control) | 1.33 fold enrichment (6-mer frequency, TF over GST control) | 1.25 fold enrichment (6-mer frequency, TF over GST control) | 1.27 fold enrichment (6-mer frequency, TF over GST control) | 1.4 fold enrichment (6-mer frequency, TF over GST control) | 1.35 fold enrichment (6-mer frequency, TF over GST control) | 1.26 fold enrichment (6-mer frequency, TF over GST control) | 1.22 fold enrichment (6-mer frequency, TF over GST control) | 1.28 fold enrichment (6-mer frequency, TF over GST control)
8 | GCCTCT | 1.39 fold enrichment (6-mer frequency, TF over GST control) | 1.38 fold enrichment (6-mer frequency, TF over GST control) | 1.37 fold enrichment (6-mer frequency, TF over GST control) | 1.35 fold enrichment (6-mer frequency, TF over GST control) | 1.36 fold enrichment (6-mer frequency, TF over GST control) | 1.29 fold enrichment (6-mer frequency, TF over GST control) | 1.31 fold enrichment (6-mer frequency, TF over GST control) | 1.42 fold enrichment (6-mer frequency, TF over GST control) | 1.32 fold enrichment (6-mer frequency, TF over GST control)
